Screens (PubChem)
A selection: hits, their analogues and other compounds. The true share with any hit is near 1.9%.
FPR binder: human FPR ligand, with FPRL1 counter-screen; inhibition, % (no concentration beside the values); FPR-expressing cells, fluorescent ligand binding, flow cytometry; 24,000 compounds, 0.74% hits; P21462;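 also: 0% = buffer wells and 100% = receptor blocker peptide wells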
FPRL1 binder: binds the human formylpeptide receptor-like-1 FPRL1. P25090. FPRL1-expressing cells, fluorescent ligand binding inhibition, flow cytometry. inhibition, % (no concentration beside the values). 24,000 compounds, 0.3% hits. AID 441;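 also: 0% = buffer alone and 100% = receptor blocker peptide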
VLA-4 antagonist: blocks LDV-FITC ligand binding to Mn2+-activated human VLA-4 integrin; Jurkat cells, LDV-FITC binding with Mn2+, flow cytometry; 100% = Mn2+-driven binding gain fully reversed; AID 529; 24,000 compounds, 0.2% hits; P13612; inhibition, % at 10 µM (by protocol);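 active = inhibition above 50%; inconclusive = compound itself fluorescent, judged against control cell fluorescence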;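 also: 0% = Mn2+ stimulated cells lacking compound and 100% = ligand binding without Mn2+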
Target sequence (P13612 whole entry, looked up): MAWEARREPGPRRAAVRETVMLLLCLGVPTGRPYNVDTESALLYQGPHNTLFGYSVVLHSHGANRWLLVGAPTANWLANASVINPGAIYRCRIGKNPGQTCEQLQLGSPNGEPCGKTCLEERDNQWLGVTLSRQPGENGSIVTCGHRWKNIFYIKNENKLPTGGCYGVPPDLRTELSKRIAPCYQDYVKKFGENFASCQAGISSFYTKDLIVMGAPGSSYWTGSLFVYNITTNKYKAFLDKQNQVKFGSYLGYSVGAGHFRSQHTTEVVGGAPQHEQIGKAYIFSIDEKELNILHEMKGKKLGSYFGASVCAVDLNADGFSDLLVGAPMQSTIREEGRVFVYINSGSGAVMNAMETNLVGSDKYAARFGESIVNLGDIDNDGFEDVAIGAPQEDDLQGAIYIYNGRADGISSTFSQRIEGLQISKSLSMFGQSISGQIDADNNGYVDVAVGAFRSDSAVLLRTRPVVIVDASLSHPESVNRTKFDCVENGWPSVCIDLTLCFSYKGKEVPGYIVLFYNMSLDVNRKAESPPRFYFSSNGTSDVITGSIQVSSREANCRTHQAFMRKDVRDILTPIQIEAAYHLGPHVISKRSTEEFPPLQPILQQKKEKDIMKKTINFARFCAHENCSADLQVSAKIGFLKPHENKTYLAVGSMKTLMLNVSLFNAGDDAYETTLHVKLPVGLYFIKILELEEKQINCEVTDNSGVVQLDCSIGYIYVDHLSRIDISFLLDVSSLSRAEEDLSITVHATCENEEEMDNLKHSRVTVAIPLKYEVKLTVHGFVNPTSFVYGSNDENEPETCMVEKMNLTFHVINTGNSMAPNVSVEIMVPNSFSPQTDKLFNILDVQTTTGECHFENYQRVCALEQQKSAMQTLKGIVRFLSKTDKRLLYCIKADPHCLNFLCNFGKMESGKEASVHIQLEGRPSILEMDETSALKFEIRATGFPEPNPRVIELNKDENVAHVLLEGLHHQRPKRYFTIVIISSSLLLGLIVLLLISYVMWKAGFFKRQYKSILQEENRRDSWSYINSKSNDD
Autofluor Jurkat: counter-screen for VLA-4 integrin: compound autofluorescence in Jurkat cells. 24,000 compounds, 0.61% hits. flow cytometry; hits give high values; 1 = vehicle-only cell background. fluorescence ratio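 (tested at 10 µM compound in the well)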;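 active = fluorescence ratio above 2.44, which is 1 plus 3 SD of all ratios; inconclusive = signal too bright to measure linearly, ratio around 10 or more; inactive = fluorescence ratio below 2.44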;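 also: green fluorescence of cells measured with 488 nm excitation and 530 nm emission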
Proteasome disasm: blocks ATP-dependent breakdown of the yeast 26S proteasome; anti-FLAG beads, GFP-proteasome disassembly, flow cytometry; inhibition of disassembly, % (concentration not given with the values); 24,000 compounds, 0.2% hits; AID 751;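 active = inhibition of disassembly above about 33%, limit read from the data; inconclusive = likely self-fluorescent, control bead median signal at least 40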;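 also: plate controls were ATP control with full disassembly for no effect and ATP-gamma-S intact proteasomes for full effect; higher percent means more bead fluorescence retained so stronger block of disassembly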
VLA-4 agonist: allosterically activates the human VLA-4 integrin; Jurkat cells, LDV-FITC binding, flow cytometry; activation, % at 10 µM (by protocol); 24,000 tested, under 10 active;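 active = fluorescent ligand binding to cells raised by more than 40% of the manganese-induced maximum; inconclusive = compound's own fluorescence above 85% of the ligand control signal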;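 also: 0% = ligand binding without compound and 100% = manganese-stimulated maximal binding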
The depositor's hits bear a star; ? = inconclusive; · = no result shown; ! = not confirmed by another sample. Rule as the data show it, unless noted: active = inhibition above about 30%; inconclusive = no clear call, values can overlap the other calls; inactive = below that.

SMILES | FPR binder | FPRL1 binder | VLA-4 antagonist | Autofluor Jurkat | Proteasome disasm | VLA-4 agonist
CSCCC1C(C#N)=C(N)Oc2n[nH]c(-c3cccs3)c21 (stereo not drawn) | 30* | 6 | -2 | 1 | 0 | -11
Cc1noc(C)c1S(=O)(=O)Nc1ccc(C(=O)NCCc2ccccc2)cc1 | -6 | 1 | 55* | 1.1 | -3 | -5
CC(C)(C)n1nnnc1C(c1cccs1)N1CCN(Cc2ccccc2)CC1 (stereo not drawn) | 2 | -4 | -18 | 1.1 | 0 | 4
Cc1ccnc(NC(=O)C2CCC(CNc3c(N4CCCC4)c(=O)c3=O)CC2)c1 (stereo not drawn) | -3 | 2 | -24 | 1 | -2 | 3
CCOC(=O)CSc1nc2ccccc2n1CC(=O)N1CCN(c2ccccc2)CC1 | 1 | 12 | 1 | 1.1 | 0 | -4
CCOC(=O)N1CCN(c2c(NCCCN(CC)Cc3ccccc3)c(=O)c2=O)CC1 | 5 | -4 | -23 | 1 | -1 | 4
CCOC(=O)Cn1c(=O)oc2cc(S(=O)(=O)Nc3ccc(N(CC)CC)cc3C)ccc21 | -48 | ? | ? | 4.1* | 3 | ?
COc1ccc(C(=O)N2CCN(C3CCCCC3)CC2)c(OC)c1 | 2 | 0 | -20 | 1.1 | -1 | 4
Cc1cccc(-c2c3c(=O)n(C)c(=O)n(C)c3cn2-c2ccc(O)cc2)c1 | -4 | -1 | 12 | 1.1 | 0 | -8
COC(=O)C1(S(=O)(=O)c2cccc3nsnc23)CC1 | 33* | 84* | -2 | 1.2 | 3 | -2
C=CCn1c(SCCCC)nc(O)cc1=O | 56* | -6 | -28 | 1.1 | 1 | 1
CCC(=O)c1ccc(OCC(O)Cn2cnc3ccccc32)cc1 (stereo not drawn) | -6 | -2 | ? | 3.2* | 0 | ?
Oc1[nH]c2ccccc2c1/C=N/c1nccs1 | -4 | -12 | ? | 9.6* | 17 | ?
CCOc1cc2[nH]c(=O)n(CC3CCC(C(=O)NC(C)CC)CC3)c(=O)c2cc1OCC (stereo not drawn) | 6 | -7 | 63* | 1 | 2 | -9
CN1CCc2c(sc3c2C(=O)NC(c2ccc(-c4cccc(Cl)c4)o2)N3)C1 (stereo not drawn) | -18 | -24 | 0 | 9.9* | 8 | ?
COc1ccc(CN(C(=O)c2ccccc2OC)C2CCS(=O)(=O)C2)cc1 (stereo not drawn) | 51* | 51* | -28 | 1 | -1 | -2
COc1ccc2cnn(-c3ccccc3)c(=O)c2c1OC | 36* | 45* | -30 | 1 | 0 | -2
CCCCOc1cc(C(=O)NCCN(CC)CC)c2ccccc2n1 | 49*! | 0 | -2 | 1 | -1 | 4
Cc1ccc(S(=O)(=O)N2CCCC2C(=O)OCc2nc3ccccc3s2)cc1 (stereo not drawn) | -2 | -1 | 7 | 1.1 | 4 | -1
Cc1ccc(O)c(-c2cc(C(=O)Nc3ccc(S(=O)(=O)N4CC(C)OC(C)C4)cc3)[nH]n2)c1 (stereo not drawn) | 11 | 2 | 34 | 1 | 6 | -23
CCOC(=O)C1CCN(C(=O)c2sc3nc(-c4ccccc4)cn3c2C)CC1 | 1 | -7 | ? | 2.8* | 0 | ?
CCOC(=O)c1ccc(NC(=O)Nc2ccc3c4c(cccc24)C(=O)N3CC)cc1 | -18 | 48* | ? | 3.1* | 1 | ?
Nc1cc(C(=O)O)ccc1Nc1ccccc1 | -2 | 0 | 6 | 1 | -1 | 0
O=c1c[n+]([O-])c2ccccc2n1OCc1c(F)cccc1F | -5 | 2 | ? | 3.1* | 13 | ?
CCSc1nc(O)c(C2OC(=O)c3c2ccc(OC)c3OC)c(=O)n1-c1ccccc1 (stereo not drawn) | 34* | 0 | 14 | 0.96 | -1 | -7
SMILES | FPR binder | FPRL1 binder | VLA-4 antagonist | Autofluor Jurkat | Proteasome disasm | VLA-4 agonist
Cc1ccc2nc(NC3=NCN(Cc4ccco4)CN3)nc(C)c2c1 | -10 | 1 | ? | 3.5* | 4 | ?
CCn1cc(C(=O)NC2CCCC2)c(=O)c2cc(S(=O)(=O)N3CCOCC3)ccc21 | 2 | -2 | 15 | 1.1 | 0 | -6
CCC(=O)c1cc2c(C)cc(=O)oc2c(C)c1O | 2 | -2 | -2 | 1 | 2 | 0
COc1ccc(S(=O)(=O)Nc2ccccc2SC)cc1C | -1 | 2 | -18 | 1.1 | 0 | 6
CN(C)c1nc(N(C)C)nc(N(C)C)n1 | 52* | 0 | -14 | 1 | 1 | 8
CCN(C(=O)c1coc(=O)c2ccccc12)c1cc(OC)ccc1OC | 0 | -1 | ? | 1 | 0 | ?
CCOc1ccccc1C1C(C#N)=C(N)Nc2onc(-c3ccccc3)c21 (stereo not drawn) | 20 | 20 | 51* | 1.1 | -1 | -8
COC(=O)c1ccccc1S(=O)(=O)NC(=O)c1ccccc1 | 1 | -2 | -10 | 0.99 | 1 | 6
O=C(NCc1ccco1)c1ccc2c(=O)n(Cc3ccco3)c(SCC(=O)N3CCCC3)nc2c1 | 12 | -1 | -11 | 1.1 | -1 | 1
O=c1ccc2cc3c([nH]c4ccc(Br)cc43)oc-2c1O | -20 | 0 | ? | 6.6* | -1 | ?
COc1ccccc1CNC(=O)c1ccc(NS(=O)(=O)c2c(C)noc2C)cc1 | 0 | 4 | -7 | 1 | -2 | -7
Cc1ccc(NC(=O)Cn2c(C)cc(C)c(C#N)c2=O)c(Cl)c1 | 7 | 8 | -10 | 1 | 0 | 6
COC(=O)CC1Oc2ccc(C)cc2NC1=O (stereo not drawn) | -5 | 5 | -2 | 1.1 | 0 | 6
COc1ccc(S(=O)(=O)NC(C)C(=O)Nc2cccc(C(C)=O)c2)cc1 (stereo not drawn) | 11 | 47* | -17 | 1.1 | 3 | -2
CCOc1cccc(/C(O)=C2/C(=O)C(=O)N(CCOC)C2c2ccc(C)o2)c1 (stereo not drawn) | 51* | -11 | · | · | · | ·
O=C(NCC12CC3CC(CC(C3)C1)C2)c1nn2c(c1Cl)NC(c1ccco1)CC2C(F)(F)F (stereo not drawn) | -7 | -2 | 55* | 1.2 | 9 | 8
O=C(NCCN1CCOCC1)NC1(C(F)(F)F)Oc2ccc(Cl)cc2O1 (stereo not drawn) | 66* | -7 | 2 | 1 | -3 | 2
COC(=O)C1=[N+]([O-])OC(C(=O)OC)C1c1c[nH]c2ccccc12 (stereo not drawn) | 35* | 77* | -4 | 1 | -1 | 6
CN(C)c1nc(N)nc(N(c2ccccc2)c2ccccc2)n1 | -7 | 10 | 1 | 1.1 | 0 | 2
O=C1c2ccccc2C(Nc2cccc(C(F)(F)F)c2)N1Cc1ccco1 (stereo not drawn) | 2 | -11 | -10 | 1.1 | 0 | -18
Cc1ccccc1-n1c(=O)cc(N2CCC3(CC2)OCCO3)[nH]c1=O | -3 | 6 | -7 | 1.1 | 1 | 3
